# Source: PubChem BioAssay
# PAX8 inh HTS: inhibitors of PAX8 transcriptional activity in RMG-I cells; 360,000 tested, 1.2% active; RMG-I TPO-luciferase reporter, SteadyGlo, 24 h; AID 652154; inhibition, % at 12.6 µM;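 active = mean replicate inhibition at least 60% with every replicate also reaching 60%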;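 also: luciferase light reporting Pax8 driven TPO promoter activity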
# Peg3 prom inh: inhibitors of Peg3 promoter; HeLa PEG-Prom luciferase reporter, luminescence, overnight; inhibition, % at 20 µM; 360,000 tested, 1.7% active; AID 588405;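 active = inhibition of at least 50% at 20 µM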
# Shn3 inh set2: inhibitors of Schnurri-3 3'UTR reporter in osteoblasts | inhibition, % at 12.5 µM | AID 588674 | 360,000 tested, 0.52% active | Clone20 osteoblast Shn3 3'UTR firefly luciferase, 24 h;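 active = mean inhibition of at least 75% with every replicate also reaching 75%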
# EBV LMP1 NFkB: reduces LMP1-driven NF-kappaB luciferase signal; LMP1-induced NF-kappaB luciferase reporter cells, luminescence; inhibition, % at 12.5 µM; 350,000 tested, 0.69% active; AID 504558; in the data active = inhibition above about 41%
# MITF TRPM1 inh: reduces MITF-dependent TRPM1 promoter luciferase signal | SK-MEL-5 TRPM1 promoter luciferase, 24 h | 330,000 tested, 0.83% active | inhibition, % at 12.5 µM;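 active = mean inhibition across replicates of 60% or more, whatever share of single replicates reaches that level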
# HIF-2a inh: blocks HIF-2a reporter activity; inhibition, % at 18.8 µM; 360,000 tested, 0.72% active; 786-0 RCC cells HIF-2a reporter, luciferase luminescence, overnight; AID 624352;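 active = inhibition of the luminescence signal of 40% or more relative to plate controls, in a single-dose primary screen at 18.75 µM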
# Numbers stand for hits; – = inactive; ? = inconclusive; · = not tested or not shown. An excerpt weighted towards active compounds, which were near 2.8% of everything screened.
SMILES,PAX8 inh HTS,Peg3 prom inh,Shn3 inh set2,EBV LMP1 NFkB,MITF TRPM1 inh,HIF-2a inh
C=CCC[C@@H](Cc1ccc(F)cc1)C(=O)OC[C@H](Cc1c[nH]c2ccccc12)NC(=O)[C@@H](CC=C)CC(=O)N[C@@H](CO)Cc1ccccc1,–,–,–,–,–,–
CC(C)(C)N1C(=O)c2ccc(C(=O)Nc3ccc(-c4nc5ccccc5[nH]4)cc3)cc2C1=O,·,82,–,–,–,–
C/C(=N\NC(=O)c1cc2ccccc2cc1O)c1ccccn1,–,–,97,?,74,–
COc1ccc(-c2cc(C(F)(F)F)c3c(N)c(C(=O)NCCSC)sc3n2)cc1,–,–,–,–,–,–
COc1ccc(CN(C)C(=O)c2cc(-c3ccccc3)nc3ccc(C)cc23)c(OC)c1,–,98,–,–,·,–
O=C(CCCN1C(=O)/C(=C/c2ccccc2Cl)SC1=S)N1CCOCC1,–,–,–,–,–,48.5
COc1ccc(C(NC(=O)c2cccnc2)c2cc(Cl)c3cccnc3c2O)cc1OC (centres undefined),·,–,93,–,–,–
Cn1nc(-c2ccccn2)nc2c(=O)n(C)c(=O)nc1-2,105.2,104.6,97.6,–,103.8,71.4
CN(C)CC(=O)N1C[C@@H]2[C@H](c3ccccc31)[C@H](CO)N2C(=O)c1ccccn1,–,·,·,·,·,·
CN1c2ccc(-c3ccccc3)cc2[C@@H]2[C@@H](CCN2C(=O)CC2CC2)[C@H]1CO,–,·,·,·,·,·
Cc1ccc(/C=C2\SC(=S)N(CCC(=O)N3CCCCC3)C2=O)cc1,–,–,–,–,–,–
CCOC(=O)C1CCN(c2nc3cc(OC)ccc3cc2C#N)CC1,·,–,–,–,–,–
O=C(c1ccccc1F)N1CC(=O)N2[C@@H](CO)[C@@H](c3ccc(C#Cc4ccc(F)cc4)cc3)[C@@H]2C1,108,·,·,·,·,·
Cc1onc(C(=O)N2CCN(c3ccccc3)CC2)c1[N+](=O)[O-],–,–,–,–,–,–
Cn1cc(C(=O)N/N=C/c2ccc3c(c2)OCO3)c2ccccc21,–,–,·,–,–,–
Cc1sc2ncnc(N/N=C/c3cccc(O)c3)c2c1C,–,–,–,–,–,–
CCOC(=O)c1c(C)n(C)c2ccc(O)c(CN3CCN(C)CC3)c12,·,–,–,–,–,–
COc1ccccc1C=NNC(=O)NN=Cc1ccccc1OC,–,–,–,–,–,–
C[C@@H]1CCCCO[C@@H](CN(C)C(=O)Nc2ccc3c(c2)OCO3)[C@H](C)CN([C@H](C)CO)C(=O)c2cc(NC(=O)c3ccccc3)ccc2O1,–,·,·,·,·,·
O=C(O)CN1C(=O)C=CC1=O,–,–,–,–,·,–
Cc1ccc(/C=C2\SC(=S)N(CCCC(=O)Nc3cc(C)on3)C2=O)cc1,–,–,–,–,–,69
C/C(=N\NC(=O)c1c[nH]c2ccccc12)c1ccccn1,–,–,–,–,–,–
O=C1CCc2cc(OCCCCc3nnnn3C3CCCCC3)ccc2N1,–,–,–,73.2,–,–
O=C(Nc1ccc(N2CCN(c3ccc(C(F)(F)F)cn3)CC2)nc1)c1cccs1,–,–,–,–,–,–
CCCN(CCC)C1=CC(=[N+]2CCCC2)CC(C)(C)C1,–,–,–,–,73,–
SMILES,PAX8 inh HTS,Peg3 prom inh,Shn3 inh set2,EBV LMP1 NFkB,MITF TRPM1 inh,HIF-2a inh
CC(=O)c1cc(NC(=O)c2cccc(C(F)(F)F)c2)c(=O)oc1C,89,–,–,–,–,–
C[C@H]1CN([C@@H](C)CO)C(=O)Cc2cc(NC(=O)Cc3ccccc3)ccc2O[C@@H]1CN(C)S(=O)(=O)c1ccc(F)cc1,–,·,·,·,·,·
Nc1cc2[nH]c(=O)c3ccccc3c2cc1Br,–,–,–,–,–,–
CC1CCN(Cc2ccc(-c3nnn(CC(=O)Nc4ccccc4Cl)n3)cc2)CC1,–,–,87.0,–,–,–
CC(C)c1ccc(-c2csc3ncnc(N4CCN(C)CC4)c23)cc1,–,–,–,49,–,–
COc1ccccc1-c1cc2nc(-c3ccccc3)cc(N3CCN(C(=O)c4ccoc4)CC3)n2n1,67.1,80.6,–,–,·,–
CC1CN(CC(O)COC(c2ccccc2)c2ccccc2)CC(C)O1 (centres undefined),120,–,–,–,–,–
CCCc1c(C(=O)N/N=C/c2ccc(OCc3ccccc3)cc2)nnn1-c1nonc1N,–,–,–,–,·,–
COc1ccccc1NC(=O)N1C[C@@H]2N[C@H](C1)C2c1ccc(-c2ccccc2)cc1 (some centres undefined),–,·,·,·,·,·
CCc1cc(C(=O)Nc2ncccc2O)sc1C,–,–,–,47,–,–
COC(=O)CSc1ncnc2scc(-c3ccccc3)c12,–,–,–,–,–,–
O=C(Cc1ccccc1)N[C@H]1CC[C@@H](CC(=O)N2CCCCC2)O[C@@H]1CO,–,·,·,·,·,·
CC(C)c1nc(SCC(=O)Nc2cccc(C(F)(F)F)c2)c2c(=O)n(C)c(=O)n(C)c2n1,–,–,86,–,·,–
CCN1CC(=O)N2[C@@H](CO)[C@H](c3ccc(-c4cccnc4)cc3)[C@@H]2C1,–,·,·,·,·,·
C[C@@H]1CN([C@@H](C)CO)C(=O)c2cccc(NC(=O)Nc3ccccc3)c2O[C@@H]1CN(C)Cc1ccc(C(=O)Nc2ccccc2N)cc1,68,·,·,·,·,·
NCC[C@@H]1CC[C@H](NC(=O)CCN2CCCCC2)[C@H](CO)O1,–,·,·,·,·,·
COCCN1Cc2cccc(C(=O)Nc3ccc(C)cc3)c2C1=O,–,–,–,–,–,–
c1ccc(-n2ncc3c(N4CCCCC4)ncnc32)cc1,–,–,–,40.5,–,–
O=C(OCn1ncc(Br)c(Br)c1=O)c1ccccc1Cl,·,106.1,96.7,–,88.8,92.2
C=CCSc1nc2ccccc2n1C(=O)/C=C/c1ccc(OC)c(OC)c1,·,104,98,–,–,–
